# In the supplement of paper PMC8728848:
# The full list was thinned out, with the strongest signals kept by preference.
# Assays:
# Test in all cases: glycan array binding signal (z-score within array); higher = stronger binding
# Conditions in all cases: glycan notation: IUPAC condensed, linker removed
# [1] = target: Fuc(a1-2)Gal(b1-3)GalNAc(b1-3)Gal(a1-4)Gal(b1-4)Glc
# Method in brief: (§1)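 The Consortium for Functional Glycomics database supplied 3228 glycan arrays, of which those lacking an available protein sequence were dropped. The binding signal, a within-array Z-score, was averaged across arrays of the same protein sequence and across linkers. Negative scores can be read as non-binding.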
# [2] = target: Fuc(a1-2)Gal(b1-4)GlcNAc(b1-2)Man(a1-3)[Fuc(a1-2)Gal(b1-4)GlcNAc(b1-2)Man(a1-6)]Man(b1-4)GlcNAc(b1-4)GlcNAc
# Method in brief: as §1
# [3] = target: Fuc(a1-2)Gal(b1-4)GlcNAc(b1-3)Gal(b1-4)GlcNAc(b1-2)Man(a1-3)[Fuc(a1-2)Gal(b1-4)GlcNAc(b1-3)Gal(b1-4)GlcNAc(b1-2)Man(a1-6)]Man(b1-4)GlcNAc(b1-4)GlcNAc
# Method in brief: as §1
# [4] = target: Fuc(a1-2)Gal6S(b1-3)GlcNAc6S
# Method in brief: as §1
# Fuc(a1-2)[Gal(a1-3)]Gal = target: Fuc(a1-2)[Gal(a1-3)]Gal
# Method in brief: as §1
# [5] = target: Fuc(a1-2)[Gal(a1-3)]Gal(b1-4)GlcNAc(b1-6)GalNAc
# Method in brief: as §1
# [6] = target: Fuc(a1-2)[GalNAc(a1-3)]Gal(b1-4)GlcNAc(b1-2)Man
# Method in brief: as §1
# [7] = target: Fuc(a1-2)[GalNAc(a1-3)]Gal(b1-4)GlcNAc(b1-3)Gal(b1-4)GlcNAc(b1-3)Gal(b1-4)GlcNAc
# Method in brief: as §1
# [8] = target: Fuc(a1-3)[Gal(b1-4)]GlcNAc(b1-2)Man(a1-3)[Fuc(a1-3)[Gal(b1-4)]GlcNAc(b1-2)Man(a1-6)]Man(b1-4)GlcNAc(b1-4)[Fuc(a1-6)]GlcNAc
# Method in brief: as §1
# Gal(a1-3)Gal = target: Gal(a1-3)Gal
# Method in brief: as §1
# [9] = target: Gal(a1-3)Gal(b1-4)GlcNAc(b1-3)GalNAc
# Method in brief: as §1
# [10] = target: Gal(a1-4)Gal(b1-4)GlcNAc(b1-2)Man(a1-3)[Gal(a1-4)Gal(b1-4)GlcNAc(b1-2)Man(a1-6)]Man(b1-4)GlcNAc(b1-4)GlcNAc
# Method in brief: as §1
# Gal(b1-2)Gal = target: Gal(b1-2)Gal
# Method in brief: as §1
# Gal(b1-3)GalNAc(b1-3)Gal = target: Gal(b1-3)GalNAc(b1-3)Gal
# Method in brief: as §1
# [11] = target: Gal(b1-3)GalNAc(b1-4)[Neu5Ac(a2-3)]Gal(b1-4)Glc
# Method in brief: as §1
# Gal(b1-4)GlcNAc(b1-2)Man = target: Gal(b1-4)GlcNAc(b1-2)Man
# Method in brief: as §1
# [12] = target: Gal(b1-4)GlcNAc(b1-2)[Gal(b1-4)GlcNAc(b1-4)]Man(a1-3)[Gal(b1-4)GlcNAc(b1-2)Man(a1-6)]Man(b1-4)GlcNAc(b1-4)GlcNAc
# Method in brief: as §1
# [13] = target: Gal(b1-4)GlcNAc(b1-3)Gal(b1-4)GlcNAc
# Method in brief: as §1
# [14] = target: Gal(b1-4)GlcNAc(b1-3)Gal(b1-4)GlcNAc(b1-3)Gal(b1-4)GlcNAc(b1-3)Gal(b1-4)GlcNAc(b1-3)Gal(b1-4)GlcNAc(b1-2)Man(a1-3)[Gal(b1-4)GlcNAc(b1-3)Gal(b1-4)GlcNAc(b1-3)Gal(b1-4)GlcNAc(b1-3)Gal(b1-4)GlcNAc(b1-3)Gal(b1-4)GlcNAc(b1-2)Man(a1-6)]Man(b1-4)GlcNAc(b1-4)GlcNAc
# Method in brief: as §1
# [15] = target: Gal(b1-4)GlcNAc(b1-3)Gal(b1-4)GlcNAc(b1-3)Gal(b1-4)GlcNAc(b1-3)Gal(b1-4)GlcNAc(b1-3)Gal(b1-4)GlcNAc(b1-2)Man(a1-3)[Gal(b1-4)GlcNAc(b1-3)Gal(b1-4)GlcNAc(b1-3)Gal(b1-4)GlcNAc(b1-3)Gal(b1-4)GlcNAc(b1-3)Gal(b1-4)GlcNAc(b1-2)Man(a1-6)]Man(b1-4)GlcNAc(b1-4)[Fuc(a1-6)]GlcNAc
# Method in brief: as §1
# Gal3S(b1-3)GalNAc = target: Gal3S(b1-3)GalNAc
# Method in brief: as §1
# Gal6S(b1-4)GlcNAc6S = target: Gal6S(b1-4)GlcNAc6S
# Method in brief: as §1
# [16] = target: GalNAc(b1-3)Gal(a1-4)Gal(b1-4)GlcNAc
# Method in brief: as §1
# GalNAc(b1-3)GlcNAc = target: GalNAc(b1-3)GlcNAc
# Method in brief: as §1
# GalNAc(b1-4)Gal(b1-4)Glc = target: GalNAc(b1-4)Gal(b1-4)Glc
# Method in brief: as §1
# [17] = target: GalNAc(b1-4)GlcNAc(b1-3)GalNAc(b1-4)GlcNAc
# Method in brief: as §1
# GalNAc3S(b1-4)GlcNAc = target: GalNAc3S(b1-4)GlcNAc
# Method in brief: as §1
# [18] = target: GlcNAc(b1-2)Man(a1-3)[GlcNAc(b1-2)Man(a1-6)]Man(b1-4)GlcNAc(b1-4)[Fuc(a1-6)]GlcNAc
# Method in brief: as §1
# [19] = target: GlcNAc(b1-2)Man(a1-3)[GlcNAc(b1-4)][GlcNAc(b1-2)Man(a1-6)]Man(b1-4)GlcNAc(b1-4)GlcNAc
# Method in brief: as §1
# [20] = target: GlcNAc(b1-2)[GlcNAc(b1-6)]Man(a1-6)[GlcNAc(b1-4)][GlcNAc(b1-2)Man(a1-3)]Man(b1-4)GlcNAc(b1-4)GlcNAc
# Method in brief: as §1
# GlcNAc(b1-3)Gal(b1-4)Glc = target: GlcNAc(b1-3)Gal(b1-4)Glc
# Method in brief: as §1
# [21] = target: GlcNAc(b1-3)Gal(b1-4)GlcNAc(b1-3)Gal(b1-4)GlcNAc(b1-3)Gal(b1-4)GlcNAc(b1-3)Gal(b1-4)GlcNAc(b1-2)Man(a1-3)[GlcNAc(b1-3)Gal(b1-4)GlcNAc(b1-3)Gal(b1-4)GlcNAc(b1-3)Gal(b1-4)GlcNAc(b1-3)Gal(b1-4)GlcNAc(b1-2)Man(a1-6)]Man(b1-4)GlcNAc(b1-4)[Fuc(a1-6)]GlcNAc
# Method in brief: as §1
# [22] = target: GlcNAc(b1-3)Gal(b1-4)GlcNAc(b1-3)GalNAc
# Method in brief: as §1
# [23] = target: GlcNAc(b1-3)Gal(b1-4)GlcNAc(b1-6)[GlcNAc(b1-3)]Gal(b1-4)GlcNAc
# Method in brief: as §1
# [24] = target: GlcNAc(b1-3)[GlcNAc(b1-4)][GlcNAc(b1-6)]GlcNAc
# Method in brief: as §1
# [25] = target: GlcNAc(b1-4)GlcNAc(b1-4)GlcNAc(b1-4)GlcNAc(b1-4)GlcNAc
# Method in brief: as §1
# Kdn(a2-6)Gal(b1-4)GlcNAc = target: Kdn(a2-6)Gal(b1-4)GlcNAc
# Method in brief: as §1
# [26] = target: Man(a1-2)Man(a1-6)[Man(a1-3)]Man(a1-6)[Man(a1-2)Man(a1-2)Man(a1-3)]Man
# Method in brief: as §1
# [27] = target: Neu5Ac(a2-3)Gal(b1-4)GlcNAc(b1-2)[Neu5Ac(a2-3)Gal(b1-4)GlcNAc(b1-4)]Man(a1-3)[GlcNAc(b1-4)][Neu5Ac(a2-3)Gal(b1-4)GlcNAc(b1-2)[Neu5Ac(a2-3)Gal(b1-4)GlcNAc(b1-6)]Man(a1-6)]Man(b1-4)GlcNAc(b1-4)GlcNAc
# Method in brief: as §1
# [28] = target: Neu5Ac(a2-3)Gal(b1-4)[Fuc(a1-3)]GlcNAc(b1-3)Gal(b1-4)[Fuc(a1-3)]GlcNAc(b1-3)Gal(b1-4)[Fuc(a1-3)]GlcNAc
# Method in brief: as §1
# Neu5Ac(a2-3)GalNAc = target: Neu5Ac(a2-3)GalNAc
# Method in brief: as §1
# [29] = target: Neu5Ac(a2-6)Gal(b1-4)GlcNAc(b1-2)Man(a1-3)[Gal(b1-4)GlcNAc(b1-2)Man(a1-6)]Man(b1-4)GlcNAc(b1-4)GlcNAc
# Method in brief: as §1
# [30] = target: Neu5Ac(a2-6)Gal(b1-4)GlcNAc(b1-2)Man(a1-6)Man(b1-4)GlcNAc(b1-4)GlcNAc
# Method in brief: as §1
# [31] = target: Neu5Ac(a2-6)Gal(b1-4)GlcNAc(b1-3)Gal(b1-4)GlcNAc(b1-6)[Gal(b1-3)]GalNAc
# Method in brief: as §1
# [32] = target: Neu5Ac(a2-6)Gal(b1-4)GlcNAc(b1-6)[Gal(b1-3)GlcNAc(b1-3)]Gal(b1-4)Glc
# Method in brief: as §1
# [33] = target: Neu5Ac(a2-6)Gal(b1-4)GlcNAc6S
# Method in brief: as §1
# [34] = target: Neu5Gc(a2-3)Gal(b1-3)[Fuc(a1-4)]GlcNAc
# Method in brief: as §1
binder,measurement,setting,value
"pTFF2 (Sus scrofa), P01359 (protein) KPAACRCSRQDPKNRVNCGFPGITSDQCFTSGCCFDSQVPGVPWCFKPLPAQESEECVMEVSARKNCGYPGISPEDCAARNCCFSDTIPEVPWCFFPMSVEACHY",glycan array binding signal (z-score),[1],-0.047
same,glycan array binding signal (z-score),[2],0.121
same,glycan array binding signal (z-score),[3],0.716
same,glycan array binding signal (z-score),[4],-0.991
same,glycan array binding signal (z-score),Fuc(a1-2)[Gal(a1-3)]Gal,-0.204
same,glycan array binding signal (z-score),[5],-0.303
same,glycan array binding signal (z-score),[6],0.535
same,glycan array binding signal (z-score),[7],-0.048
same,glycan array binding signal (z-score),[8],-0.109
same,glycan array binding signal (z-score),Gal(a1-3)Gal,-0.276
same,glycan array binding signal (z-score),[9],0.196
same,glycan array binding signal (z-score),[10],2.45
same,glycan array binding signal (z-score),Gal(b1-2)Gal,-1.31
same,glycan array binding signal (z-score),Gal(b1-3)GalNAc(b1-3)Gal,2.98
same,glycan array binding signal (z-score),[11],2.82
same,glycan array binding signal (z-score),Gal(b1-4)GlcNAc(b1-2)Man,-2.22
same,glycan array binding signal (z-score),[12],-0.702
same,glycan array binding signal (z-score),[13],-0.47
same,glycan array binding signal (z-score),[14],2.48
same,glycan array binding signal (z-score),[15],2.62
same,glycan array binding signal (z-score),Gal3S(b1-3)GalNAc,0.185
same,glycan array binding signal (z-score),Gal6S(b1-4)GlcNAc6S,0.285
same,glycan array binding signal (z-score),[16],-0.4
same,glycan array binding signal (z-score),GalNAc(b1-3)GlcNAc,0.736
same,glycan array binding signal (z-score),GalNAc(b1-4)Gal(b1-4)Glc,4.38
same,glycan array binding signal (z-score),[17],-0.11
same,glycan array binding signal (z-score),GalNAc3S(b1-4)GlcNAc,2.64
same,glycan array binding signal (z-score),[18],-1.4
same,glycan array binding signal (z-score),[19],0.002
same,glycan array binding signal (z-score),[20],0.104
same,glycan array binding signal (z-score),GlcNAc(b1-3)Gal(b1-4)Glc,-0.368
same,glycan array binding signal (z-score),[21],4.15
same,glycan array binding signal (z-score),[22],3.21
same,glycan array binding signal (z-score),[23],-0.954
same,glycan array binding signal (z-score),[24],0.277
same,glycan array binding signal (z-score),[25],-0.168
same,glycan array binding signal (z-score),Kdn(a2-6)Gal(b1-4)GlcNAc,0.54
same,glycan array binding signal (z-score),[26],0.712
same,glycan array binding signal (z-score),[27],6.13
same,glycan array binding signal (z-score),[28],-0.094
same,glycan array binding signal (z-score),Neu5Ac(a2-3)GalNAc,1.05
same,glycan array binding signal (z-score),[29],0.708
same,glycan array binding signal (z-score),[30],2.29
same,glycan array binding signal (z-score),[31],-0.859
same,glycan array binding signal (z-score),[32],-0.007
same,glycan array binding signal (z-score),[33],-1.45
same,glycan array binding signal (z-score),[34],0.024
